Results filed as inconclusive are left out. Where a call stands in place of a potency, no number is given. Calls of active or inactive are those of the source. The call rests on the fitted dose curve.
The molecules below were run against D(2) dopamine receptor (Homo sapiens) (UniProt P14416) (assay: Dopamine D2 receptor (DRD2) small molecule agonists, cell-based qHTS assay (AID 1963594; further: nearly all actives have a fitted effect of over 35% in size)). Details: HEK293-DRD2 cAMP HTRF, agonist mode, 30 min; series mostly up to 92.4 µM; activation: at the top concentration.
D(2) dopamine receptor (Homo sapiens), sequence (P14416 whole entry, looked up): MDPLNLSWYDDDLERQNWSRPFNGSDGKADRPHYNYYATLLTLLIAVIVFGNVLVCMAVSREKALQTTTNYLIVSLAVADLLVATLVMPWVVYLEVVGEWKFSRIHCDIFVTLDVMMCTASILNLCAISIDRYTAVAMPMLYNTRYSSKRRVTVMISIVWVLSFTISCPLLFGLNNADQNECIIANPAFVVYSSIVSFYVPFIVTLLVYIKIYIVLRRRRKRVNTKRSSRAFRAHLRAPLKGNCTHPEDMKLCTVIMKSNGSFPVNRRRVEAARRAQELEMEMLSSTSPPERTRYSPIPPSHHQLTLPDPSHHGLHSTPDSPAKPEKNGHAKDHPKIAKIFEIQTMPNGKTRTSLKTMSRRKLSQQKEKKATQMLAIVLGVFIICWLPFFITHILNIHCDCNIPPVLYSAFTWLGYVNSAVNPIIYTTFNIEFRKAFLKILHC
Description: National Center for Advancing Translational Sciences [NCATS]
Division of Preclinical Innovation [DPI]
U.S. Environmental Protection Agency [EPA]
National Institutes of Environmental Health Sciences [NIEHS]
National Toxicology Program [NTP]
U.S. Food and Drug Administration [FDA]
DRD2 is the D2 subtype of the dopamine receptor, which is coupled to Gi subtype of G protein-coupled receptor. This G protein-coupled receptor inhibits adenylyl cyclase activity. The DRD2-HEK293 cell line stably expressing D2 dopamine receptor can be used for screening agonists and antagonists of interactions between D2 and its ligands. The Hek293-DRD2 cAMP assay is based on HTRF technology. It measures changes of cAMP accumulation in response to Gi coupled GPCR activation or inhibition.
Tox21 Assay Protocol Summary:
DRD2-Hek293 cells were dispensed at 600 cells/3uL/well in 1536-well white plates using a Multidrop Dispenser. After the assay plates were incubated at a 37 C/5% CO2 incubator for 24 h, 1 uL of Ro20-1724 at final concentration of 0.1 mM was transferred to the assay plate by a Flying Reagent Dispenser. Following Ro20-1724 addition, 23 nL of compound dissolved in DMSO, positive controls or DMSO only was added to the assay plates via Wako pintool station. The assay plates were incubated at room temperature for 10 min. Next, 1 uL of NKH477 at 200nM was added into the plates. After the assay plates were incubated at room temperature for an additional 30 min, 2.5 ul/well of cAMP-d2 and 2.5 ul/well of anti-cAMP-cryptate were added respectively into the assay plates using a Flying Reagent Dispenser. The plates were incubated at room temperature for 1 h. The fluorescence intensity in the plates was measured at 340 nm excitation and 665 & 620 nm emission by an Envision plate reader.
In the case of `COc1ccc(C=O)cc1OC`, the Potency is reported as “inactive”.
With `Nc1cnn(-c2ccccc2)c(=O)c1Cl` the “activation” value was 2.51% (inactive).
In the case of `CC(C)=CCN1CC[C@@]2(C)c3cc(O)ccc3C[C@@H]1[C@@H]2C`, the “activation” value is reported as 0.915% (inactive).
With `O=[N+]([O-])CCO` the “activation” value was 0.0958% (inactive).
For `C=CCN=C=S`, the Potency was “inactive”.
`CC(C)c1ccc(CO)cc1` was tested, and the Potency was “inactive”.
In the case of `CC(Cl)(Cl)C(=O)O`, the Potency is reported as “inactive”.
`CC(C)CCCCCCOC(=O)c1ccccc1C(=O)OCCCCCCC(C)C` was tested, and the Potency was “inactive”.
For `CS(=O)(=O)NC(=O)c1cc(Oc2ccc(C(F)(F)F)cc2Cl)ccc1[N+](=O)[O-]`, the Potency was “inactive”.
With `[Cd+2].[Cl-].[Cl-]` the Potency was “inactive”.
For `CCC[CH2][Sn]([Cl])([Cl])[Cl]`, the Potency was “inactive”.
With `CCCCOP(=O)(CCCC)OCCCC` the “activation” value was 0.129% (inactive).
With `ClCc1cccnc1` the Potency was “inactive”.
`CC1=C(C(=O)Nc2ccccc2)SCCO1` was tested, and the Potency was “inactive”.
With `C=CC(=O)OCC(CC)(COC(=O)C=C)COC(=O)C=C` the Potency was “inactive”.
`CNC(=O)CSP(=S)(OC)OC` was tested, and the Potency was “inactive”.
With `N#Cc1ccccc1Cl` the “activation” value was -1.1% (inactive).
With `CCCCCCCCCBr` the “activation” value was 1.75% (inactive).
With `CCC(=O)c1ccccc1` the “activation” value was 6.75% (inactive).
With `Oc1c(Br)cc(Br)cc1Br` the Potency was “inactive”.
In the case of `N#Cc1cccnc1`, the “activation” value is reported as -0.295% (inactive).
In the case of `COc1ccc(N)cc1`, the Potency is reported as “inactive”.
In the case of `COC(=O)c1c(C(F)F)nc(C(F)(F)F)c(C2=NCCS2)c1CC(C)C`, the “activation” value is reported as -9.51% (inactive).
`CCCCCCCCn1sccc1=O` was tested, and the Potency was 42.8 µM (active).
`CCNc1nc(Cl)nc(NC(C)C)n1` was tested, and the Potency was “inactive”.
For `CN(C)P(=O)(N(C)C)N(C)C`, the Potency was “inactive”.
In the case of `O=C(O)c1ccccc1O`, the Potency is reported as “inactive”.
`CN1C(=O)NC(=O)C(C)(C2=CCCCC2)C1=O` (stereo not given) was tested, and the “activation” value was 15.5% [at 42.5 µM] (inactive).
For `O=[N+]([O-])O[C@H]1CO[C@H]2[C@@H]1OC[C@H]2O[N+](=O)[O-]`, the “activation” value was 4.74% [at 42.5 µM] (inactive).
In the case of `O=[N+]([O-])c1ccc(CBr)cc1`, the “activation” value is reported as 2.61% (inactive).
For `CCCCCCCCCCCC#N`, the Potency was “inactive”.
`O=C(O)c1nn(Cc2ccc(Cl)cc2Cl)c2ccccc12` was tested, and the Potency was “inactive”.
For `COP(=O)(O)OC`, the “activation” value was 6.73% (inactive).
In the case of `O=C(NCNC(=O)NC1C(=O)NC(=O)N1CO)NC1C(=O)NC(=O)N1CO` (stereo not given), the “activation” value is reported as -1.1% (inactive).
In the case of `Clc1ccc(Cl)cc1`, the Potency is reported as “inactive”.
In the case of `O=Cc1ccccc1`, the “activation” value is reported as -1.35% (inactive).
`CCOC(=O)CC(SP(=O)(OC)OC)C(=O)OCC` (stereo not given) was tested, and the Potency was “inactive”.
With `O=C1C2(Cl)C3(Cl)C4(Cl)C(Cl)(Cl)C5(Cl)C3(Cl)C1(Cl)C5(Cl)C24Cl` (stereo not given) the Potency was “inactive”.
In the case of `C[N+](C)(C)Cc1ccccc1`, the Potency is reported as “inactive”.
For `N#Cc1nn(-c2c(Cl)cc(C(F)(F)F)cc2Cl)c(N)c1S(=O)C(F)(F)F` (stereo not given), the Potency was “inactive”.

Source: PubChem BioAssay (Tox21)
Potency means the concentration at half of the fitted maximal effect.
